PubChem BioAssay (EPA / NIEHS)
Calls of active or inactive are those of the source. Rule for the calls: active = hit-call score of the fitted dose curve at least 0.9, where 1 is the maximum; inactive = score below 0.9.

Legend:
[1] = ATG_CRE_CIS: Attagene CIS-FACTORIAL HepG2 Assay for human cAMP Responsive Element (CRE) binding protein 3 (AID 2282926); settings: HepG2 CRE cis-reporter, Attagene multiplexed mRNA; actives raise or lower the signal
Method in brief: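 Multiplexed transcription-unit reporters transfected into HepG2; 24 h dosing; RT-PCR/capillary electrophoresis fluorescence read-out; bidirectional fit vs DMSO.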

[2] = biological target: CCAAT/enhancer-binding protein beta (Homo sapiens) (UniProt P17676); test: ATG_C_EBP_CIS: Attagene CIS-FACTORIAL HepG2 Assay for human CCAAT/Enhancer Binding Protein (C/EBP) beta (AID 2282927); settings: HepG2 Attagene cis-factorial transcription factor reporter; actives raise or lower the signal
Sequence of CCAAT/enhancer-binding protein beta (Homo sapiens) (P17676 whole entry, looked up): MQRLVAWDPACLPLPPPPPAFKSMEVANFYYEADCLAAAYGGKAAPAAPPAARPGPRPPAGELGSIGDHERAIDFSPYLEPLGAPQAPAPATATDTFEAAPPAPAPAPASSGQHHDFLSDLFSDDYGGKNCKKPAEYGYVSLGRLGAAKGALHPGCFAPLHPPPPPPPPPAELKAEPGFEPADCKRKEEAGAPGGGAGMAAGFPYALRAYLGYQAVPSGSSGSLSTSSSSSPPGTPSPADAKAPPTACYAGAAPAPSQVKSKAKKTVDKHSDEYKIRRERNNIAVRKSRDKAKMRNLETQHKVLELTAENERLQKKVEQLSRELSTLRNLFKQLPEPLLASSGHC
Method in brief: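 Transiently transfected HepG2 (MRTU library, endogenous TF-driven promoters); 24 h dosing; total RNA → oligo(dT) RT → PCR → 6-FAM primer extension → HpaI digest → CE; fit bidirectionally vs DMSO.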

[3] = ATG_CMV_CIS: Attagene CIS-FACTORIAL HepG2 Assay for human CMV (Internal Marker) (AID 2282928); settings: HepG2 CMV promoter reporter, transcription factor profiling; actives raise or lower the signal;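 note: endpoint acts as a background internal control marker rather than a target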
Method in brief: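 Cell system: HepG2, transiently transfected multiple reporter units under cis promoters. Exposure: 24 h. Detection: RT-PCR, FAM labeling, HpaI digestion, capillary electrophoresis. Analysis: bidirectional, DMSO baseline.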

[4] = ATG_DR4_LXR_CIS: Attagene CIS-FACTORIAL HepG2 Assay for human Liver X Receptor (LXR), DR4 submotif (AID 2282929); settings: HepG2 Attagene DR4 cis-reporter, mRNA transcription; actives raise or lower the signal
Method in brief: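 Measures endogenous transcription factor activity via a DR4-driven reporter transcript in human HepG2 cells. Compounds incubated 24 h; mRNA quantified by RT-PCR and capillary electrophoresis, analysed as gain or loss of signal versus DMSO.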

[5] = biological target: Aryl hydrocarbon receptor (Homo sapiens) (UniProt P35869); test: ATG_Ahr_CIS: Attagene CIS-FACTORIAL HepG2 Assay for human Aryl Hydrocarbon Receptor (Ahr) (AID 2282930); settings: HepG2 AhR cis-factorial reporter transcription; actives raise or lower the signal
Sequence of Aryl hydrocarbon receptor (Homo sapiens) (P35869 whole entry, looked up): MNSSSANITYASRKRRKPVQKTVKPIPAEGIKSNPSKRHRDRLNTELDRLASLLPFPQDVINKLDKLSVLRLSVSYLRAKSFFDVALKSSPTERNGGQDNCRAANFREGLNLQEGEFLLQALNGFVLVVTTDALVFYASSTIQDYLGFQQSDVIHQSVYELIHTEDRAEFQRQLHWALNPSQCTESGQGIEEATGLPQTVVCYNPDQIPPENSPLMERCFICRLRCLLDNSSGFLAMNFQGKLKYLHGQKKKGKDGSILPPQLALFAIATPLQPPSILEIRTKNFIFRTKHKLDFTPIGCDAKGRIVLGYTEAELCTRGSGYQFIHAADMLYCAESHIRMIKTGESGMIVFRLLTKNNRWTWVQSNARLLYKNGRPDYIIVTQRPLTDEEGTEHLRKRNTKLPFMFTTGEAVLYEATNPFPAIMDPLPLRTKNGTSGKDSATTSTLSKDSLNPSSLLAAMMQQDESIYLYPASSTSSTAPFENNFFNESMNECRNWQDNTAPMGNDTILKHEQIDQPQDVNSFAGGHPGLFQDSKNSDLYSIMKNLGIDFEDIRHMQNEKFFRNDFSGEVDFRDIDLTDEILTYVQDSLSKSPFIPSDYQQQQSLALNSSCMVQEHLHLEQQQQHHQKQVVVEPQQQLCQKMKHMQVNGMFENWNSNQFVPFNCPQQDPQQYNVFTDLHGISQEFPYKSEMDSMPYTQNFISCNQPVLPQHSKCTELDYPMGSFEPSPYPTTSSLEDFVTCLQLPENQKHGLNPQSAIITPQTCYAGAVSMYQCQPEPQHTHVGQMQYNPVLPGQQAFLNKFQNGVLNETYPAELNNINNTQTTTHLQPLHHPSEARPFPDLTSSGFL
Method in brief: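 Read-out: reporter mRNA quantified by RT-PCR with fluorescent primer extension and capillary electrophoresis. Human HepG2 liver cells carried transfected cis-promoter reporter units and were exposed to chemical for 24 h; gain or loss fitted relative to DMSO.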

[6] = ATG_AP_1_CIS: Attagene CIS-FACTORIAL HepG2 Assay for human Activator Protein 1 (AP-1) (AID 2282931); settings: HepG2 Attagene cis-factorial AP-1 reporter mRNA; actives raise or lower the signal
Method in brief: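 Bidirectional concentration-response fitting against DMSO controls. Underlying signal: reporter mRNA from cis-promoter constructs in transiently transfected HepG2, measured after 24 h by RT-PCR and capillary electrophoresis.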

[7] = ATG_AP_2_CIS: Attagene CIS-FACTORIAL HepG2 Assay for human Activator Protein 2 (AP-2) (AID 2282932); settings: HepG2 AP-2 cis-reporter, Attagene transcription factor profiling; actives raise or lower the signal
Method in brief: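 Multiplexed mRNA reporter assay in HepG2: cis-regulated units report endogenous factor activity after 24 h treatment. Fluorescence from capillary electrophoresis of RT-PCR products gives the signal, with DMSO as baseline.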

[8] = ATG_BRE_CIS: Attagene CIS-FACTORIAL HepG2 Assay for human Bone Morphogenetic Protein (BMP) Response Element (BRE) (AID 2282933); settings: HepG2 BMP response element reporter, Attagene transcription factor profiling; actives raise or lower the signal
Method in brief: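 Read-out: reporter mRNA induction quantified by RT-PCR and capillary electrophoresis after 24 h chemical exposure of transfected HepG2 cells. Endogenous factor activity on the BMP response element; gain or loss fitted against DMSO baseline.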

[9] = biological target: Retinoic acid receptor alpha (Homo sapiens) (UniProt P10276); test: ATG_DR5_RAR_CIS: Attagene CIS-FACTORIAL HepG2 Assay for human Retinoic Acid Receptor Alpha (RARE), DR5 submotif (AID 2282934); settings: HepG2 Attagene cis-factorial RARE DR5 reporter, mRNA; actives raise or lower the signal
Sequence of Retinoic acid receptor alpha (Homo sapiens) (P10276 whole entry, looked up): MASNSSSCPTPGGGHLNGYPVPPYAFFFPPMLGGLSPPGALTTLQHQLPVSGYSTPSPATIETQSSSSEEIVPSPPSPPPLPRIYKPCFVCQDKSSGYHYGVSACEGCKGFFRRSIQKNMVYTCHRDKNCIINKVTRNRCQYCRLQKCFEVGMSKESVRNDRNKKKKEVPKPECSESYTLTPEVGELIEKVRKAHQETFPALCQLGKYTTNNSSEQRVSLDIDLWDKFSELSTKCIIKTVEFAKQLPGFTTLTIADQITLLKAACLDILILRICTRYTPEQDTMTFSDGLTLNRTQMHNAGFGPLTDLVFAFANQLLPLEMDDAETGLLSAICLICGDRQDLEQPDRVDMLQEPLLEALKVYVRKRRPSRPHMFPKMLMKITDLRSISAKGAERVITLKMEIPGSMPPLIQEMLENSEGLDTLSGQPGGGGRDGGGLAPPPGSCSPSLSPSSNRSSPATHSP
Method in brief: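 Read-out: DR5-driven reporter transcript measured by RT-PCR, 6-FAM primer extension, HpaI digest and capillary electrophoresis. Human HepG2 liver cells carry transiently transfected cis-element reporter constructs; dosing lasts 24 h. Gain or loss of signal fitted against DMSO baseline.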

Measured: AC50

Cc1cccc(C)c1
not listed: [9]
inactive: all other assays above

O=C1OCc2ccccc21
not listed: [9]
inactive: all other assays above

COc1ccc(OC)cc1
not listed: [9]
inactive: all other assays above

CCCCCCC(C)O (configuration not stated)
not listed: [9]
inactive: all other assays above

[Na+]
not listed: [9]
inactive: all other assays above

CCCCCCCCCCCCN1CCOCC1
active: [3] 44.8 µM | [4] 60.5 µM | [6] 51.8 µM | [8] 47.7 µM
not listed: [9]
inactive: all other assays above

CC(=O)OC(C)(C)C
not listed: [9]
inactive: all other assays above

NC(N)=S
not listed: [9]
inactive: all other assays above

CC1=CCC(=C(C)C)CC1
not listed: [9]
inactive: all other assays above

CN(C)CCC=C1c2ccccc2CCc2ccccc21
active: [1] 33.4 µM | [4] 27 µM | [6] 61.2 µM
not listed: [9]
inactive: all other assays above

C=C(C)CCCC(C)CCO (configuration not stated)
inactive: all assays above

CCC(C)COC(=O)CC(C)C (configuration not stated)
inactive: all assays above

CC(C)Cc1ccc(C(C)C(=O)O)cc1 (configuration not stated)
inactive: all assays above

O=C(O)CS
inactive: all assays above

CN(C)C
not listed: [9]
inactive: all other assays above

OC[C@@H](O)[C@H](O)[C@@H](O)[C@@H](O)CO
inactive: all assays above

[O-]/[N+](=N\O)c1ccccc1
active: [5] 4.26 µM
inactive: all other assays above

CCCCCCCCCCCCOCCOS(=O)(=O)O
inactive: all assays above

C=C(C)C(N)=O
inactive: all assays above

N#CCCCC(C#N)CCC#N (configuration not stated)
inactive: all assays above

COC(=O)c1ccc(C(=O)OC)cc1
inactive: all assays above

O=S1(=O)CC(Cl)(Cl)C(Cl)(Cl)C1
active: [3] 2.22 µM | [4] 2.41 µM
not listed: [9]
inactive: all other assays above

CCOC(=O)CCCCCCCCC(=O)OCC
inactive: all assays above

CCC(C)(C)c1cc(O)c(C(C)(C)CC)cc1O
active: [1] 5.39 µM | [2] 19.8 µM | [3] 54.3 µM | [4] 26.7 µM
inactive: [5] | [6] | [7] | [8]

O=C(OCc1ccccc1)c1ccccc1O
active: [3] 64.1 µM | [4] 55.1 µM | [5] 61.9 µM | [6] 111 µM | [8] 133 µM
inactive: [1] | [2] | [7] | [9]

CCNC(=S)NCC
not listed: [9]
inactive: all other assays above

c1ccc(OCCOc2ccccc2)cc1
active: [5] 0.142 µM
not listed: [9]
inactive: all other assays above

CC1=CC(O)CC(C)(C)C1 (configuration not stated)
active: [5] 44.9 µM
inactive: all other assays above
